Results filed as inconclusive are left out. Active and inactive are the calls of the source. How the source made its calls, unless noted: active means hit-call score of the fitted dose curve at least 0.9, where 1 is the maximum; inactive means score below 0.9.
Tests used:
[1] = TOX21_p53_BLA_p2_viability: Viability Assessment in the Tox21 HCT-116 p53 Agonism Beta-lactamase Assay, Phase 2 (AID 2283591; active means hit-call score of the fitted dose curve at least 0.9, where 1 is the maximum;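 further: actives lower the ATP signal meaning cytotoxicity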)
How it was run: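 HCT116 p53-bla cells, 4000/well, dosed after 5 h plating (217-fold dilution of DMSO stocks) and incubated 16 h at 37C. Viability taken as cellular ATP by CellTiter-Glo luminescence after 30 min RT; signal loss marks cytotoxicity.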

[2] = molecular target: Cellular tumor antigen p53 (Homo sapiens) (UniProt P04637); assay: TOX21_p53_BLA_p2_ratio: Tox21 HCT-116 p53 Agonism Beta-lactamase Assay, Ratio, Phase 2 (AID 2283592; active means hit-call score of the fitted dose curve at least 0.9, where 1 is the maximum)
Chain of Cellular tumor antigen p53 (Homo sapiens) (P04637 whole entry, looked up): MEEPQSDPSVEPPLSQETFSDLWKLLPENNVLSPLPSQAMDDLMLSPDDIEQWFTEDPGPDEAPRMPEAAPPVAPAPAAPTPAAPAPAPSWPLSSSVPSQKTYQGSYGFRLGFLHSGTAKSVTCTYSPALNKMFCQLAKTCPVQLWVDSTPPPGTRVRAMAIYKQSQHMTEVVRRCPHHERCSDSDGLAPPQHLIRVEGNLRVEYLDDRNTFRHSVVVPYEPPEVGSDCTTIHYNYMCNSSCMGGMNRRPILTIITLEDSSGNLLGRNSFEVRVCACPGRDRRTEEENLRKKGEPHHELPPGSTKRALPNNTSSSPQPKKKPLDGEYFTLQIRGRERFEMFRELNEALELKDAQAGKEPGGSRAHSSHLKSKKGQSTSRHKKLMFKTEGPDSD
How it was run: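 An inducible beta-lactamase reporter in HCT116 cells signals p53 pathway activation. After 16 h chemical exposure at 37C, cells load CCF4-AM substrate for 2 h at room temperature; activity is the cleaved/uncleaved emission ratio relative to DMSO.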

[3] = TOX21_p53_BLA_p3_viability: Viability Assessment in the Tox21 HCT-116 p53 Agonism Beta-lactamase Assay, Phase 3 (AID 2283593; active means hit-call score of the fitted dose curve at least 0.9, where 1 is the maximum;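 further: cells exposed to compound for 16 h before reading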)
How it was run: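 HCT116 cells, 4000/well, dosed 5 h after plating by pin transfer (217-fold dilution from DMSO stock) and incubated 16 h at 37C, 5% CO2. Viability read as ATP luminescence with CellTiter-Glo after 30 min at room temperature.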

[4] = molecular target: Cellular tumor antigen p53 (Homo sapiens) (UniProt P04637); assay: TOX21_p53_BLA_p3_ratio: Tox21 HCT-116 p53 Agonism Beta-lactamase Assay, Ratio, Phase 3 (AID 2283596; active means hit-call score of the fitted dose curve at least 0.9, where 1 is the maximum)
How it was run: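 HCT116 p53-bla cells (4000/well) given compound in DMSO (217-fold dilution) after 5 h, incubated 16 h at 37C. CCF4-AM substrate 2 h at room temperature; 460/530 nm emission ratio, gain fitted against DMSO.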

[5] = TOX21_p53_BLA_p4_viability: Viability Assessment in the Tox21 HCT-116 p53 Agonism Beta-lactamase Assay, Phase 4 (AID 2283597; active means hit-call score of the fitted dose curve at least 0.9, where 1 is the maximum;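 further: hits lower the luminescence signal meaning cytotoxicity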)
How it was run: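 Compound exposure of HCT116 cells lasts 16 h at 37C, 5% CO2, with DMSO stocks diluted 217-fold. Cellular ATP is then quantified by CellTiter-Glo luminescence after 30 min at room temperature.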

[6] = molecular target: Cellular tumor antigen p53 (Homo sapiens) (UniProt P04637); assay: TOX21_p53_BLA_p4_ratio: Tox21 HCT-116 p53 Agonism Beta-lactamase Assay, Ratio, Phase 4 (AID 2283601; active means hit-call score of the fitted dose curve at least 0.9, where 1 is the maximum)
How it was run: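 HCT-116 p53 beta-lactamase reporter cells (4000/well) preincubated 5 h, then compound (217-fold dilution of DMSO stock) for 16 h at 37C. CCF4-AM substrate added 2 h at room temperature; 460/530 nm emission ratio fitted upward versus DMSO.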

[7] = CCTE_Shafer_MEA_dev_firing_rate_mean: CCTE's Neural Network Formation Assay for Mean Firing Rate, Shafer Lab (AID 2284031)
How it was run: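 Primary rat cortical neurons on 48-well, 16-electrode MEAs (PEI-coated, laminin at plating), exposed from day 0 with compound renewed at DIV 5 and 9. Spikes recorded DIV 5, 7, 9, 12; well-mean firing rate collapsed to trapezoidal AUC, loss-of-signal vs DMSO.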

[8] = CCTE_Shafer_MEA_dev_per_burst_spike_percent: CCTE's Neural Network Formation Assay for Percent of Spikes in a Burst, Shafer Lab (AID 2284032)
How it was run: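 Rat primary cortical neurons on 16-electrode MEA wells, dosed from plating day 0 for 12 days with renewal on DIV 5 and 9; spikes-in-bursts percentage averaged over bursting electrodes, collapsed as AUC across days 5, 7, 9, 12; loss direction versus DMSO.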

[9] = CCTE_Shafer_MEA_dev_burst_rate: CCTE's Neural Network Formation Assay for Burst Rate, Shafer Lab (AID 2284042)
How it was run: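 Exposure ran continuously over 12 days of network development in rat cortical cultures, with compound refreshed during full media changes on DIV 5 and 9. Single-electrode bursts per recording time, well-mean over active electrodes, trapezoidal AUC across days 5–12, fitted downward relative to DMSO.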

[10] = CCTE_Shafer_MEA_dev_bursting_electrodes_number: CCTE's Neural Network Formation Assay for Number of Bursting Electrodes, Shafer Lab (AID 2284043; active means hit-call score of the fitted dose curve at least 0.9, where 1 is the maximum)
How it was run: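 Primary rat cortical neurons plated on 16-electrode MEA wells, exposed from day 0 with compound renewed at DIV 5 and 9. Electrodes bursting ≥1 burst per 2 min counted on days 5, 7, 9 and 12; trapezoidal AUC across days, fitted for loss versus DMSO.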

[11] = CCTE_Shafer_MEA_dev_per_burst_interspike_interval: CCTE's Neural Network Formation Assay for Burst Interspike Interval, Shafer Lab (AID 2284044);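 further: mean spike spacing inside bursts as AUC over recordings on days 5 7 9 12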
How it was run: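 Developmental network-formation MEA in primary rat cortical cultures with exposure spanning days 0–12. Within-burst ISI is averaged per well and integrated across recording days by area under the curve, with DMSO as negative control baseline.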

[12] = CCTE_Shafer_MEA_dev_burst_duration_mean: CCTE's Neural Network Formation Assay for Mean Burst Duration, Shafer Lab (AID 2284045)
How it was run: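 Primary rat cortical neurons on 48-well 16-electrode MEA plates, exposed from day 0 with renewal at DIV 5 and 9; spontaneous activity recorded on days 5, 7, 9, 12. Well-mean burst duration across bursting electrodes, collapsed as trapezoidal AUC; DMSO baseline.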

[13] = CCTE_Shafer_MEA_dev_interburst_interval_mean: CCTE's Neural Network Formation Assay for Mean Interburst Interval, Shafer Lab (AID 2284046);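 further: well-mean interburst interval of bursting electrodes as AUC over four recording days; curve fitted for decrease in interburst interval relative to DMSO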
How it was run: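 Primary rat cortical neurons on PEI-coated 48-well MEA plates (laminin added with cells at plating) (16 electrodes/well), exposed from plating day 0 with renewal at DIV 5 and 9. Mean inter-burst interval averaged over bursting electrodes, AUC across days 5, 7, 9, 12; DMSO baseline.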

[14] = CCTE_Shafer_MEA_dev_inter_network_spike_interval_mean: CCTE's Neural Network Formation Assay for Mean Inter-network Spike Interval, Shafer Lab (AID 2284047)
How it was run: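 Mean time between consecutive network-spike peaks, recorded extracellularly (adaptive spike detection) on DIV 5, 7, 9 and 12, summarized as trapezoidal AUC. Rat cortical cultures on MEAs dosed continuously days 0–12, re-dosed at feeds; loss-of-signal fit relative to DMSO.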

[15] = CCTE_Shafer_MEA_dev_network_spike_number: CCTE's Neural Network Formation Assay for Number of Network Spikes, Shafer Lab (AID 2284048)
How it was run: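 Primary rat cortical neurons on PEI/laminin 48-well MEA plates, dosed from plating day 0 for 12 days, renewed at DIV 5 and 9. Network spike counts recorded DIV 5, 7, 9, 12, collapsed as trapezoidal AUC; DMSO baseline.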

[16] = CCTE_Shafer_MEA_dev_network_spike_peak: CCTE's Neural Network Formation Assay for Mean Number of Electrodes in Network Spike, Shafer Lab (AID 2284049)
How it was run: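 Network-spike peak electrode count from recordings on days 5, 7, 9 and 12 was combined as trapezoidal area under the curve. Rat cortical cultures were treated continuously from plating, with compound renewed at each feed (DIV 5, 9); fits versus DMSO.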

[17] = CCTE_Shafer_MEA_dev_network_spike_duration_std: CCTE's Neural Network Formation Assay for Standard Deviation of Network Spike Duration, Shafer Lab (AID 2284052);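 further: hits are decreases in network spike duration SD versus DMSO vehicle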
How it was run: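 Network spike duration variability was collapsed across recordings on days 5, 7, 9 and 12 by trapezoidal area-under-curve and fitted downward against DMSO. Cultures were rat cortical neurons on PEI-coated MEA plates, dosed continuously from plating, refed with compound DIV 5/9.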

[18] = CCTE_Shafer_MEA_dev_per_network_spike_spike_number_mean: CCTE's Neural Network Formation Assay for Mean Number of Spikes in a Network Spike, Shafer Lab (AID 2284053)
How it was run: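 Mean spike count within each network spike, taken in a 0.05 s window at its peak, was recorded on days 5, 7, 9 and 12 and integrated as trapezoidal area under the curve. Rat cortical cultures on MEA plates received continuous compound from day 0, refreshed at medium changes on DIV 5 and 9.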

[19] = CCTE_Shafer_MEA_dev_per_network_spike_spike_percent: CCTE's Neural Network Formation Assay for Percent of Spikes in a Network Spike, Shafer Lab (AID 2284054)
How it was run: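 Rat primary cortical neurons were grown on 48-well MEA plates (16 electrodes/well), exposed from plating day 0 through day 12, with treatment renewed on DIV 5 and 9. Percent of spikes within 0.05 s network-spike peaks was measured, summarised as AUC across days 5, 7, 9, 12.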

[20] = UKN5_HCS_SBAD2_cell_viability: Viability Assessment in the University of Konstanz (UKN) Leist Lab Neurite Outgrowth Assay in human iPSC-derived immature Dorsal Root Ganglia Neurons (UKN5) (AID 2284056)
How it was run: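 iPSC-derived immature peripheral neurons (SBAD2) seeded on Matrigel with CHIR99021, SU5402 and DAPT, dosed 1 h later for 24 h. Viability from Hoechst H-33342 and calcein-AM live staining, high-content imaging; bidirectional fit versus DMSO.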

[21] = UKN5_HCS_SBAD2_neurite_outgrowth: University of Konstanz (UKN) Leist Lab Neurite Outgrowth Assay in human iPSC-derived immature Dorsal Root Ganglia Neurons (UKN5) (AID 2284070); conditions: actives raise or lower the signal
How it was run: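 Human iPSC-derived immature DRG neurons (SBAD2) on Matrigel with CHIR99021 (1.5 uM), SU5402 (5 uM), DAPT (5 uM); compounds added 1 h post-seeding for 24 h. Calcein-AM neurite area imaged; bidirectional fit vs DMSO.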

[22] = CCTE_Shafer_MEA_dev_mutual_information_norm: CCTE's Neural Network Formation Assay for Mutual Information Normalization, Shafer Lab (AID 2284091)
How it was run: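 Primary rat cortical neurons on PEI-coated 48-well MEA plates, 1.5 x 10^5 cells/well, exposed from day 0 through day 12 with re-dosing at DIV 5 and 9. Mutual information between electrodes recorded days 5, 7, 9, 12; trapezoidal AUC, loss-of-signal fit versus DMSO.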

[23] = UKN2_HCS_IMR90_neural_migration: University of Konstanz (UKN) Leist Lab Neural Crest Cell Migration Assay in human induced IMR90 Pluripotent Stem Cells (UKN2) (AID 2284204); conditions: actives raise or lower the signal
How it was run: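 iPSC-derived IMR90 neural crest cells seeded around stoppers on PLO/laminin/fibronectin; migration started in N2-S medium with EGF/FGF, compounds added after 24 h for 24 h. Migration into cell-free area imaged after calcein-AM/Hoechst staining; bidirectional fit versus DMSO.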

[24] = UKN4_HCS_LUHMES_neurite_outgrowth: University of Konstanz (UKN) Leist Lab Neurite Outgrowth Assay in human LUHMES cells (UKN4) (AID 2284206); conditions: actives raise or lower the signal
How it was run: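 LUHMES neuronal precursors differentiated 2 days, replated without cAMP/GDNF, then exposed to chemicals for 24 h. Neurite area imaged by high-content microscopy after calcein-AM staining; Hoechst H-33342 marks viability. Bidirectional fit versus DMSO.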

[25] = IUF_NPC1b_proliferation_BrdU_72hr: Leibniz Research Institute for Environmental Medicine (IUF) 72-hour Neural Progenitor Cell Bromodeoxyuridine (BrdU) Proliferation Assay (NPC1b) (AID 2284207)
How it was run: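 BrdU luminescence ELISA quantified DNA synthesis over the last 16 h of a 72 h exposure, fitted against DMSO. Primary hNPC spheres from gestational week 16-19 cortex grown with EGF/FGF at 37C, pH 7.2-7.6.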

[26] = IUF_NPC1a_proliferation_area_72hr: Leibniz Research Institute for Environmental Medicine (IUF) 72-hour Neural Progenitor Cell Proliferation Area Assay (NPC1a) (AID 2284208)
How it was run: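 Proliferation is scored as sphere area gain in primary human fetal neural progenitors treated for 72 h in EGF/FGF-containing medium. Viability, LDH and BrdU readouts come from the same wells.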

Measured: outcome

CC(C)(C)NCC(O)c1cc(O)cc(O)c1 (stereo unspecified)
inactive: all assays above
